MOR-DOR ag: agonists of OPRM1-OPRD1 heterodimerization, primary screen, cell-based, luminescence; 0.3% of 340,000 active; Mu-type opioid receptor (Homo sapiens) + Delta-type opioid receptor (Homo sapiens), …; cells; activation, % at 9.3 µM; in the data active = activation above about 18%;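 also: 0% = vehicle-treated cells and 100% = reference agonist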
HTR5A inv ctr: HTR5A inverse agonists in luminescence cell assay, primary screen, counter-screen for OPRM1-OPRD1 heterodimer inverse agonist project, full-deck HTS. 5-hydroxytryptamine receptor 5A (Homo sapiens), P47898. 0.083% of 340,000 active. HTR5A cell line, inverse agonism. inhibition, % at 9.3 µM; in the data active = inhibition mostly above about 23%, no sharp cut-off; inactive = mostly below about 18%;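 also: 0% = cells with DMSO and 100% = no-cell wells with DMSO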
Target sequence (P47898 whole entry, looked up): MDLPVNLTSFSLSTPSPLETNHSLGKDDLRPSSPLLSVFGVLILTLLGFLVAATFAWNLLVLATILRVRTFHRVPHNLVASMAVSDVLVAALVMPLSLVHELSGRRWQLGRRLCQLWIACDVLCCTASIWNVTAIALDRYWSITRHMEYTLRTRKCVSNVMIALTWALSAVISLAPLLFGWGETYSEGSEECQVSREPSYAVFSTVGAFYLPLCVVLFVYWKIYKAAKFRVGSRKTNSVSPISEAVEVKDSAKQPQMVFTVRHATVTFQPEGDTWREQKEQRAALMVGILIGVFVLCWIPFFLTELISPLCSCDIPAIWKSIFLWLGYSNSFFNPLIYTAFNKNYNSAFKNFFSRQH
HTR5A ag ctr: HTR5A agonists in luminescence cell assay, primary screen, counter-screen for OPRM1-OPRD1 heterodimer agonist project, full-deck HTS; 5-hydroxytryptamine receptor 5A (Homo sapiens), P47898; cell-based; activation, % at 9.3 µM; 0.61% of 340,000 active; in the data active = activation mostly above about 9.5%, no sharp cut-off; inactive = mostly below about 7.6%;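 also: 0% = cells with vehicle only and 100% = reference agonist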
OPRM1-OPRD1 inv: inverse agonists of MOR-DOR heterodimerization, primary screen, cell-based, luminescence; Mu-type opioid receptor (Homo sapiens) + Delta-type opioid receptor (Homo sapiens), …; cell-based MOR-DOR heterodimer luminescence, inverse agonism; inhibition, % at 9.3 µM; 0.21% of 340,000 active; AID 504357, 2011; in the data active = inhibition above about 22%, passing the limit was not always enough;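 also: 0% = cells with DMSO and 100% = wells without cells with DMSO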
OPRM1-D1 inv cf: inverse agonists of MOR-DOR heterodimerization, confirmation, cell-based, luminescence; shares compounds with OPRM1-OPRD1 inv; cells expressing OPRM1/OPRD1 heterodimer; inhibition, % at 9.3 µM; 20% of 580 active; AID 504900, 2011; in the data active = inhibition above about 32%;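 also: 0% = cells with DMSO and 100% = wells lacking cells with DMSO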
HTR5A inv count: HTR5A inverse agonists, counter-screen for OPRM1-OPRD1 inverse agonist project, cell-based, luminescence; shares compounds with OPRM1-OPRD1 inv; HTR5A-expressing cells, inverse agonism; inhibition, % at 9.3 µM; 580 tested, under 10 active; call rule not given here;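 also: 0% = cells with DMSO and 100% = no-cell wells with DMSO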
The depositor's hits bear a star. Shown are actives, neighbours in structure and some others; about 1.1% of the full set was active somewhere.

How did CN1C(=O)c2cccc3c(S(=O)(=O)Nc4ccccn4)ccc1c23 do in these assays?
MOR-DOR ag: -1.8; HTR5A inv ctr: -2.3; HTR5A ag ctr: 0.9; OPRM1-OPRD1 inv: 9.1

What do the screens show for `COc1ccccc1NS(=O)(=O)c1ccc(C(=O)NCC(c2ccco2)N2CCCCC2)cc1` (configuration not stated)?
MOR-DOR ag: 2.1; HTR5A inv ctr: 12.7; HTR5A ag ctr: -5.2; OPRM1-OPRD1 inv: -8.8

Results for O=C1Cc2cccc3cccc1c23 ?
MOR-DOR ag: -5.2; HTR5A inv ctr: -7.6; HTR5A ag ctr: -2.5; OPRM1-OPRD1 inv: 29.7*; OPRM1-D1 inv cf: 12.2; HTR5A inv count: -16.9

How did C/C(CC(=O)Nc1ccc(N(C)C)cc1)=N\NC(=O)c1cnccn1 do in these assays?
MOR-DOR ag: -8.6; HTR5A inv ctr: 17.7; HTR5A ag ctr: 1.8; OPRM1-OPRD1 inv: 38.6*; OPRM1-D1 inv cf: 6.7; HTR5A inv count: -10.7

Results for O=C1C(=O)N(CNc2ccccn2)c2ccccc21 ?
MOR-DOR ag: -13.4; HTR5A inv ctr: 17.4; HTR5A ag ctr: -5.8; OPRM1-OPRD1 inv: 84.1*; OPRM1-D1 inv cf: 68.3*; HTR5A inv count: 11.2

How did CC(=O)OCC1(C)CN(c2ccccc2)NC1=O (configuration not stated) do in these assays?
MOR-DOR ag: -8.5; HTR5A inv ctr: 3.4; HTR5A ag ctr: -1.4; OPRM1-OPRD1 inv: 42.1*; OPRM1-D1 inv cf: 24.6; HTR5A inv count: 1.3

What do the screens show for `COC(=O)CCC/C=C1/SCC(NC(=O)c2ccccc2)C1=O` (configuration not stated)?
MOR-DOR ag: -5.6; HTR5A inv ctr: -15.0; HTR5A ag ctr: -0.9; OPRM1-OPRD1 inv: 33.2*; OPRM1-D1 inv cf: -372.1; HTR5A inv count: -48.8

How did Nc1nonc1C(=O)NCCNCc1cc(Br)ccc1OCc1ccc(F)cc1 do in these assays?
MOR-DOR ag: 3.6; HTR5A inv ctr: 9.3; HTR5A ag ctr: -3.9; OPRM1-OPRD1 inv: -17.2

What do the screens show for `CCOC(=O)N1CCN(c2ncnc3c2[nH]c2ccc(OC)cc23)CC1`?
MOR-DOR ag: -0.2; HTR5A inv ctr: -44.6; HTR5A ag ctr: 14.0; OPRM1-OPRD1 inv: 1.0

What do the screens show for `CCOc1ccc(N=C2C(=O)N(CN3CCOCC3)c3ccccc32)cc1`?
MOR-DOR ag: -16.1; HTR5A inv ctr: 15.6; HTR5A ag ctr: -4.9; OPRM1-OPRD1 inv: 66.8*; OPRM1-D1 inv cf: 49.2*; HTR5A inv count: -9.3

How did O=C(CN1CCc2ccccc2C1)Nc1ccccc1C(F)(F)F do in these assays?
MOR-DOR ag: 1.2; HTR5A inv ctr: -3.0; HTR5A ag ctr: 8.0; OPRM1-OPRD1 inv: -6.4

Results for NC(=O)CN1C(=O)C(O)(CC(=O)c2ccccc2O)c2ccccc21 (configuration not stated) ?
MOR-DOR ag: -8.5; HTR5A inv ctr: 17.4; HTR5A ag ctr: -5.8; OPRM1-OPRD1 inv: 43.2*; OPRM1-D1 inv cf: 42.9*; HTR5A inv count: 1.4

How did OC1=C(O)c2nc3ccccc3nc21 do in these assays?
MOR-DOR ag: -15.1; HTR5A inv ctr: -32.6; HTR5A ag ctr: 1.9; OPRM1-OPRD1 inv: 83.9*; OPRM1-D1 inv cf: 73.2*; HTR5A inv count: -16.5

What do the screens show for `O=C1N=C(c2ccccc2)S/C1=C\c1cccs1`?
MOR-DOR ag: -5.8; HTR5A inv ctr: -8.4; HTR5A ag ctr: -0.1; OPRM1-OPRD1 inv: 34.3*; OPRM1-D1 inv cf: -434.4; HTR5A inv count: -45.4

What do the screens show for `Cc1ccccc1OCCN1C(=O)C(=O)c2cccc(C)c21`?
MOR-DOR ag: -9.3; HTR5A inv ctr: -10.4; HTR5A ag ctr: 2.0; OPRM1-OPRD1 inv: 58.0*; OPRM1-D1 inv cf: -223.8; HTR5A inv count: -55.4

Results for O=C1Nc2ccccc2C1=NN1CCCCCC1 ?
MOR-DOR ag: -7.4; HTR5A inv ctr: 19.6; HTR5A ag ctr: -5.0; OPRM1-OPRD1 inv: 38.0*; OPRM1-D1 inv cf: 26.2; HTR5A inv count: -2.2

What do the screens show for `COc1cccc(CC2(CO)CCCN(Cc3ccc(-c4ccco4)cc3)C2)c1` (configuration not stated)?
MOR-DOR ag: 3.1; HTR5A inv ctr: 1.5; HTR5A ag ctr: -0.6; OPRM1-OPRD1 inv: -14.1

How did Cc1cccc2c1N(CCOc1ccccc1Cl)C(=O)C2=O do in these assays?
MOR-DOR ag: -5.7; HTR5A inv ctr: 0.8; HTR5A ag ctr: -0.3; OPRM1-OPRD1 inv: 34.5*; OPRM1-D1 inv cf: -0.9; HTR5A inv count: -6.7

What do the screens show for `OC1(c2ccc(F)cc2)CN(c2ccccc2)C2=[N+]1CCS2` (configuration not stated)?
MOR-DOR ag: -3.0; HTR5A inv ctr: -9.0; HTR5A ag ctr: 0.1; OPRM1-OPRD1 inv: 13.3

Results for O=C(CSc1nc2ccccc2c(=O)[nH]1)c1ccc(O)c(O)c1 ?
MOR-DOR ag: -0.3; HTR5A inv ctr: 9.6; HTR5A ag ctr: 5.6; OPRM1-OPRD1 inv: 1.7

Results for COc1ccc(CC(=O)Nc2nc3ccccc3[nH]2)cc1 ?
MOR-DOR ag: -2.0; HTR5A inv ctr: -25.2; HTR5A ag ctr: 8.0; OPRM1-OPRD1 inv: 10.6

How did Cc1ccc(OCCN2C(=O)C(=O)c3cccc(C)c32)cc1 do in these assays?
MOR-DOR ag: -7.8; HTR5A inv ctr: 1.5; HTR5A ag ctr: -0.5; OPRM1-OPRD1 inv: 42.3*; OPRM1-D1 inv cf: -29.1; HTR5A inv count: -15.1

What do the screens show for `COC(=O)c1ccc(C)c(-n2c(=O)n(Cc3ccccc3)c(=O)c3[nH]cnc32)c1`?
MOR-DOR ag: -11.5; HTR5A inv ctr: 24.0; HTR5A ag ctr: -6.8; OPRM1-OPRD1 inv: 52.1*; OPRM1-D1 inv cf: -45.8; HTR5A inv count: 9.1

Results for CCCn1cc(CN2CCC(Cc3cccc(F)c3)(C(=O)OCC)CC2)c(C)n1 ?
MOR-DOR ag: -1.8; HTR5A inv ctr: -3.2; HTR5A ag ctr: 1.1; OPRM1-OPRD1 inv: 8.9

How did Cc1ccc(C(=O)COC(=O)CN2C(=O)C3C4CCC(C4)C3C2=O)cc1[N+](=O)[O-] (configuration not stated) do in these assays?
MOR-DOR ag: -8.6; HTR5A inv ctr: 22.8; HTR5A ag ctr: -6.4; OPRM1-OPRD1 inv: 53.4*; OPRM1-D1 inv cf: -31.8; HTR5A inv count: 4.9

Results for COc1ccc(C2C(C#N)=C(N)OC3=C2C(=O)CC(C)(C)C3)cc1Cn1nc(C)c([N+](=O)[O-])c1C (configuration not stated) ?
MOR-DOR ag: -0.8; HTR5A inv ctr: 16.7; HTR5A ag ctr: -1.9; OPRM1-OPRD1 inv: 5.2

What do the screens show for `O=C(NNc1ccc(Cl)cc1)c1cccs1`?
MOR-DOR ag: -9.7; HTR5A inv ctr: -9.6; HTR5A ag ctr: -1.7; OPRM1-OPRD1 inv: 49.5*; OPRM1-D1 inv cf: -15.5; HTR5A inv count: -6.8

What do the screens show for `Cc1ccc(C(=O)COC(=O)CN2C(=O)C3CC=CCC3C2=O)cc1[N+](=O)[O-]` (configuration not stated)?
MOR-DOR ag: -9.2; HTR5A inv ctr: 1.2; HTR5A ag ctr: -3.5; OPRM1-OPRD1 inv: 49.9*; OPRM1-D1 inv cf: 47.7*; HTR5A inv count: 19.7

Results for Cc1nc(SCC(=O)N2CCCCCC2)c2c(=O)n(C)c(=O)n(CC(C)C)c2n1 ?
MOR-DOR ag: 8.2; HTR5A inv ctr: -13.2; HTR5A ag ctr: 6.6; OPRM1-OPRD1 inv: -41.8

Results for CC(=O)c1ccc(NC(=O)CN2CCCC2)cc1 ?
MOR-DOR ag: -3.4; HTR5A inv ctr: 19.1; HTR5A ag ctr: 2.8; OPRM1-OPRD1 inv: 18.5

Screening data (PubChem)
